Assay results taken from PubChem BioAssay AID651638 (Johns Hopkins Ion Channel Center, 2012).
Among all 2,400 compounds or so, about 2,400 (100%) were called active.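 How the source made its calls: active means ratio percent of control, averaged over triplicates, above buffer control mean plus 5 SD (cut at about 64% in these data); inactive means the rest.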 The set was probably picked from earlier hits. These entries were drawn from the full list.

The compounds below were run against Potassium channel subfamily K member 3 (Homo sapiens) (UniProt O14649) (assay: retest of human KCNK3 channel inhibitors, confirmation, CHO cells, FluxOR thallium flux, triplicate (AID 651638;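 further: ratio is the fluorescence rise from min to max over baseline after thallium stimulus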)). Conditions: FluxOR fluorescence, at 10 µM, active compounds read high.
Potassium channel subfamily K member 3 (Homo sapiens), sequence (O14649 whole entry, looked up): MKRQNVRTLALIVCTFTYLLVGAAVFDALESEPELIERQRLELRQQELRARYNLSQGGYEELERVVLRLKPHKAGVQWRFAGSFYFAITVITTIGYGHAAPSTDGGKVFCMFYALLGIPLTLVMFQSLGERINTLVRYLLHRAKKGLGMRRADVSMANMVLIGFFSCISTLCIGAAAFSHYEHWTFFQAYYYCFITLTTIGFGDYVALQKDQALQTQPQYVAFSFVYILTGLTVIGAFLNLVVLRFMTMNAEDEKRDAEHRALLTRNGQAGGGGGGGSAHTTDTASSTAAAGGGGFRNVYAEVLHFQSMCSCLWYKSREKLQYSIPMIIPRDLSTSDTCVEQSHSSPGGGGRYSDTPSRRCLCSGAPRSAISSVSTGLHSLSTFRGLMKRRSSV

Row | Structure (SMILES) | ratio percent of control
1 | COc1ccccc1C1=NCc2nnc(CSC)n2-c2ccc(Cl)cc21 | 54.7% (active)
2 | CCOC(=O)C1SC2(C(F)(F)C(F)F)CC1(O)c1c(c(OC)c3occc3c1OC)O2 (stereo not drawn) | 112% [0% buffer, 100% carvedilol maximal block] (active)
3 | CCCCCCN=C(CC)c1c(O)n(CCCC)c(=O)[nH]c1=O | 129% (active)
